In PubChem BioAssay AID493162 (ICCB-Longwood Screening Facility, Harvard Medical School, 2011):
Out of some 46,000 compounds screened, about 430 (0.93%) were called active. The sample as a whole holds a higher share of actives than the screen did. Values without a mark were called inactive. Cut-off read from the data, not from the text of the source: active = normalized absorbance mostly below about 85% (no sharp cut-off); inactive = mostly above about 86%.

The compounds below were run on Vaccinia virus DNA polymerase (E9) processive complex (assay: vaccinia E9 polymerase processive synthesis inhibitors, primary screen, biochemical, absorbance (AID 493162)). Settings: in vitro processive DNA synthesis, absorbance read-out; stronger effect = lower value; concentration not given here.

SMILES	normalized absorbance
O=C1CC(c2ccc(Cl)cc2)Sc2nc3ccccc3n21 (configuration not stated)	100%
C=CCn1c(SCC(=O)Nc2nnc(CC)s2)nnc1-c1cccs1	99.4%
C=CCn1c(-c2ccccc2)csc1=Nc1ccc(O)cc1	100%
O=C(Nc1ccc(-c2nc3ccccc3o2)cc1)c1ccc(Oc2ccccc2)cc1	100%
CCn1c(CNC(C)=O)nc2ccccc21	101%
Cc1nc2ccccc2nc1SCC(=O)O	103%
Cc1cc(C)c(S(=O)(=O)N2CCOCC2)cc1C	105%
O=C(CCNS(=O)(=O)c1ccc2[nH]c(=O)ccc2c1)NC1CCCC1	103%
CC(C)NC(=O)CN1C(=O)c2cccnc2Oc2ccccc21	102%
CSc1ncc(Cl)c(C(=O)N2CCN(c3cccc(Cl)c3)CC2)n1	95.5%
CC(=O)Nc1ccc(N2C(=O)C=CC2=O)cc1	124%
CCS(=O)c1nc2c(Br)cccc2[nH]1 (configuration not stated)	94.1%
O=C(O)CSc1ccc(Br)c2cccc(Cl)c12	81.7%
Cc1nc2sc(C(c3ccc(F)cc3)N3CCC(O)CC3)c(O)n2n1 (configuration not stated)	101%
COCCn1cc(C(=O)NC2CCCCCC2)c2c3ccccc3n(C)c2c1=O	102%
CC(=O)n1c(C=Nc2ccccc2)c(O)c2ccccc21	99.4%
CCOC(=O)c1c(NC(=O)C(C)Sc2ncccn2)sc2c1CCC2 (configuration not stated)	91.9%
Cc1cc(C)n(-c2nc(-c3cccnc3)nc3ccccc23)n1	85.7%
O=C(O)CCc1cccnc1	102%
CCC(=O)Oc1ccc(Br)cc1/C=C1\Sc2ccccc2C1=O	99.9%
COc1cccc2c1C(=O)C1C(O)=C3C(=C(O)C1C2=O)C[C@@](O)(C(=O)CO)C[C@@H]3OC1CC(N)C(O)C(C)O1 (some centres not stated)	7.8% (active)
CC(=Nc1ccc(N(C)C)cc1)C1=C(O)c2ccccc2C1=O	103%

SMILES	normalized absorbance
CCOc1ccc(S(=O)(=O)N2CCC(C)CC2)cc1	99%
CN1CCc2ccccc2C1Cc1ccccc1NS(=O)(=O)c1cccc(C(F)(F)F)c1 (configuration not stated)	97.1%
O=C(O)CC(c1ccccc1)n1cnnn1 (configuration not stated)	107%
O=C(NCc1ccccc1Cl)C1(c2ccccc2)CCCC1	97.8%
CN(C)S(=O)(=O)n1cc(/C=C(\NC(=O)c2ccccc2)C(=O)NCc2ccco2)c2ccccc21	80.2%
O=C(N/C(=C/c1ccccc1)P(=O)(O)c1ccccc1)c1ccccc1	98.3%
O=C(O)CCc1nnc2ccc(N3CCCC3)nn12	103%
COc1ccc(C2C(C#N)=C(N)OC(C)=C2C(=O)OCc2ccccc2)cc1 (configuration not stated)	102%
C[N+](C)(C)CCOC(=O)c1ccccc1	99.6%
CC(=O)N1CC(C)Oc2cc(S(=O)(=O)N(C)Cc3ccccc3)ccc21 (configuration not stated)	103%
Cc1ccc(-c2cn3nc(N4CCC(C(=O)NCCCN5CCCCC5)CC4)sc3n2)cc1	104%
Fc1ccc(CNCc2ccccn2)cc1	105%
CCOC(=O)c1cnc2c(C)c(C)ccc2c1NCCCN(C)C	39.1% (active)
COc1cc2c3c(c1OC)C1(C=CC(=O)C=C1)CC3[N+](C)(C)CC2 (configuration not stated)	75.6%
COc1ccc2c(C)cc(-n3nc(C)cc3C)nc2c1	99%
O=C(COC(=O)c1n[nH]c2ccccc12)NC(c1ccccc1)c1ccccc1	98.6%
Cc1scc(-c2ccccc2)[n+]1C	97%
CC(C)CNS(=O)(=O)C1CCS(=O)(=O)C1 (configuration not stated)	102%
COc1ccc(C2C=C(c3ccccc3)NC(=O)C2C#N)cc1 (configuration not stated)	94.4%
COc1cccc2c(=O)n(CC(=O)NCc3ccccc3)ccc12	90%
CCOc1ccc(C(=O)Nc2nc3c(OC)cccc3s2)cc1	106%
NNc1cccc(Cl)n1	78.5% (active)

SMILES	normalized absorbance
CCc1ccc(/C=C2\SC(=S)N(CCCC(=O)Nc3cccnc3)C2=O)cc1	99.7%
Cc1cc2cc(CNS(=O)(=O)N(C)C)ccc2n1C	101%
O=C(c1ccc(Cl)cc1Cl)n1c(=O)oc2cc(S(=O)(=O)N3CCCCC3)ccc21	101%
O=C(OCC(=O)N1CCCCCC1)c1ccc(Cl)nc1	106%
CN(C)c1nc(NCc2ccccc2)nc(Nc2ccc(OC(F)(F)F)cc2)n1	100%
O=C(Nc1nc(-c2ccc(Cl)s2)cs1)C1=COCCO1	98.9%
CC(C)N(C(=O)CSc1ncn[nH]1)c1ccccc1	95.7%
Cc1ccc2nc(Cl)c3cc(C(=O)NCCN4CCN(C)CC4)sc3c2c1	22.8% (active)
O=C1Cc2cc(S(=O)(=O)NCc3cccs3)ccc2N1	105%
Cc1ccc(S(=O)(=O)N2CCCC(n3cccc3)C2)cc1 (configuration not stated)	117%
Cn1c(C(=O)NC2CCCC2)cc2oc3ccccc3c21	104%
COc1ccc2nc(C(=O)N3CCN(C)CC3)sc2c1	85.1%
C/C(C#N)=C(/N)c1ccccc1	104%
C=CCN1C(=O)/C(=C/c2ccc3c(c2)n(C)c(=O)n3C)C(=O)NC1=S	100%
Cc1ccc(S(=O)(=O)NCc2ccc(C(=O)NC3CCC(C)CC3)cc2)cc1 (configuration not stated)	99%
COc1ccc(-c2cc(-c3ccccc3)nc(SCC(N)=NC#N)c2C#N)cc1	100%
O=C(NCCCN1CCCC1)c1cc(-c2ccncc2)nc2ccccc12	86.5%
CCN(CC)c1ccc(N=C2C(=C(C#N)C#N)c3ccccc3C2=C(C#N)C#N)cc1	99.9%
O=C1NC(=Nc2ccc(O)cc2)S/C1=C\c1ccc(Cl)cc1Cl	100%
CC1CCc2sc(NC(=O)Cc3ccccc3)c(C(N)=O)c2C1 (configuration not stated)	89.9%
CCOC(=O)c1cc2ccccc2nc1C	99.8%
CCn1c(=NC(=O)C2CC2)sc2cc(Cl)ccc21	71.3%

SMILES	normalized absorbance
O=C(O)CCCC(=O)Nc1ccccn1	98.3%
COc1ccc(C(=O)N2CCN(c3ccc(N4CCOCC4)nn3)CC2)cc1	101%
CCN1CCN(CCNC(=O)c2ccc3c(c2)NC(=O)/C(=C\c2cccc(Cl)c2)S3)CC1	79.8%
NC(=O)C(Cc1ccccc1)NC(=O)C12CC3CC(CC(C3)C1)C2 (configuration not stated)	72.6%
CCc1ccccc1Nc1cc(C(=O)NCC2COc3ccccc3O2)c2ccccc2n1 (configuration not stated)	99.1%
Nc1ncnc2c1ncn2CCNCc1ccccc1	103%
Cc1ccc(-c2nc(C)sc2CC(=O)O)cc1	98.3%
CCOc1cc(/C=C2\SC(=S)N(C(C)C(=O)O)C2=O)ccc1O (configuration not stated)	99%
C=CCSc1nc2ccccc2[nH]1	89.7% (active)
Cc1ccc(C)n1-c1nn(S(C)(=O)=O)c2cccc(F)c12	92.7%
CC12CCC3C(CCC4CCCCC43C)C1C/C(=C\c1ccc[nH]1)C2=O (configuration not stated)	101%
Cc1ccc(Nc2c(-c3c[nH]c4ccccc34)nc3c[n+](CC(N)=O)ccn23)cc1	95.2%
Cc1c(CNCCC2=CCCCC2)c(C(=O)O)c(C)n1Cc1cccc(Cl)c1	92%
O=C(O)CCNC(=O)c1ccc2c(c1)OCCO2	102%
O=C(Nc1nccs1)c1cc(=O)c2ccccc2o1	101%
CCOc1ccc(OCC)c(NC(=O)CCS(=O)(=O)c2ccc(C)cc2)c1	91.4%
O=C1CN(C(=O)CCC(=O)c2ccc(F)cc2)c2ccccc2N1	101%
CCNCC1Cc2ccccc2O1 (configuration not stated)	110%
CCCCn1c(CCCNC(=O)CC)nc2ccccc21	98.7%
COC(=O)c1c(NC(=O)c2ccc(OC)cc2)sc2c1CCN(C(C)C)C2	56.5% (active)
N#Cc1c(-c2cccs2)nc(SCC(=O)c2ccc(Br)cc2)[nH]c1=O	68.9% (active)
COC(=O)CN1C(=O)c2cccnc2Oc2ccc(C)cc21	92%

SMILES	normalized absorbance
Oc1ccccc1-c1nnc2n1CCC2	102%
COc1ccc(C(=O)CSC2=C(C#N)C(c3cccs3)CC(=O)N2)cc1 (configuration not stated)	101%
Fc1ccccc1Cn1cnc2ccccc21	100%
O=c1c2ccccc2c(-c2ccccc2)nn1Cc1ccccc1	99.7%
Cc1cc(C(=O)OCC(=O)N2CCc3ccccc3C2)c(C)o1	103%
CC(C)NC(=O)Oc1noc2ccc(Cl)cc12	99.1%
Cc1nc2ccc(S(=O)(=O)NC(CC(C)C)C(=O)NC3CCCCCC3)cc2s1 (configuration not stated)	103%
O=P(O)(CN1CCCCCC1)C1Cc2ccccc2C1	84.6%
CCc1ccccc1N1CC(c2nc3ccccc3[nH]2)CC1=O (configuration not stated)	90.4%
Cc1nc(C)nc(N(Cc2ccccc2)Cc2ccccc2)n1	94.7%
Cc1ccc2nc(Nc3ccccc3)cc(C)c2c1	100%
O=C1C2CC3CC1CC(C(=O)O)(C3)C2	61.8% (active)
N#CCCn1c(=S)n(CCC#N)c2ccccc21	106%
Clc1ccc2oc(-c3ccccc3)c/c(=N\c3nccs3)c2c1	99.8%
CC(=O)n1c2ccccc2c2nc(C)sc21	45.9% (active)
Cc1ccc2cc(CCNC(=O)CCC3CCCC3)c(=O)[nH]c2c1	101%
CCOC(=O)CSc1nc2ccccc2n1C(=O)Oc1ccccc1	95.5%
Cc1ccc(NC(=O)/C=C/c2ccc(Br)o2)cc1	100%
Cc1ccc2nc(C)c3c(c2c1)N(c1ccccc1)CC3	61.5% (active)
